From PubChem BioAssay
Compounds with a hit are over-represented: about 7.2% of the library has one in this group of screens.
VLA-4 inh: inhibition in a human VLA-4 binding assay; VLA-4 expressing cells, ligand binding flow cytometry; AID 2557; 330,000 tested, 0.2% active; P13612; inhibition, % (about 7 µM as worked out from the volumes in the protocol); in the data active = inhibition above about 50%
SUMO Mot1 rescue: inhibitors of SUMOylation pathway: yeast Mot1-301 growth rescue. S. cerevisiae Mot1-301 growth rescue, ATP luminescence, 38.5C; percent above DMSO median, 100 means doubled. growth rescue, % at 18.8 µM. 320,000 tested, 1% active;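 active = every valid replicate shows activation above 250% relative to neutral control wells; inactive = the rest, any valid replicate at or below 250%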
ALR inh: inhibitors of human sulfhydryl oxidase ALR; P55789; purified ALR, DTT oxidation, H2O2 HRP-luminol luminescence; inhibition, % (no concentration beside the values); 290,000 tested, 3.8% active; AID 485317;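 active = mean replicate inhibition above about 79%, with every replicate also reaching it, limit read from the data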
AHR act: human AHR activation; P35869; AHR-responsive luciferase reporter cells, luminescence; activation, % at 5 µM; 320,000 tested, 2.5% active; AID 2796; in the data active = activation above about 47%
Target sequence (P35869 whole entry, looked up): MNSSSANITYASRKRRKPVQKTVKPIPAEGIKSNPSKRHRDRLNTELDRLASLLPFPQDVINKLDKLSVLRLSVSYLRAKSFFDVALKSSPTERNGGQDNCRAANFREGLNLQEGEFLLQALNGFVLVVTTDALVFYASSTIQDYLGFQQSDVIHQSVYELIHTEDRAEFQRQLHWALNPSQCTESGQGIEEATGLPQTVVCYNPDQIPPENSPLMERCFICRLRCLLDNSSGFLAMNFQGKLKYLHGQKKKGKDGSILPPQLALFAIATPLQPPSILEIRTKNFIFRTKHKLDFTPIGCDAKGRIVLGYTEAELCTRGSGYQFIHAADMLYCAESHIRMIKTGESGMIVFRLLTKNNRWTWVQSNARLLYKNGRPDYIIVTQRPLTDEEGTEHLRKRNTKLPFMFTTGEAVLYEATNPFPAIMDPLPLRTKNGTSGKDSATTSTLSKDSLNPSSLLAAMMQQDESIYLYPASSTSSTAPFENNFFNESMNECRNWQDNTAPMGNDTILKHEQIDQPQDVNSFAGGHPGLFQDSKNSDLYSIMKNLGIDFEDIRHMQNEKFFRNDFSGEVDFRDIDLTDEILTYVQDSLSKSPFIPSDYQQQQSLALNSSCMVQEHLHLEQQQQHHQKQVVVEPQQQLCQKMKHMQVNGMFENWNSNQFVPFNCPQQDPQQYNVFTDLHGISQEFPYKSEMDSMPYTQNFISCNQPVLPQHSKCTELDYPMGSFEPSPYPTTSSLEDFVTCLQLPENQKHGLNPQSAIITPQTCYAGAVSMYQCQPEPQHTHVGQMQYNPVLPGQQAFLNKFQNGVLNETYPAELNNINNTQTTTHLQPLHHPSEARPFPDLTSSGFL
A1 inh: inhibitors of the anti-apoptotic protein A1, read as caspase activation | caspase activation, % (test concentration not listed) | MEF A1-2A-BIM cells, Caspase-Glo 3/7 luminescence, 3 h; percent of clofoctol response, vehicle zero | 330,000 tested, 0.066% active;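 active = over half of replicate activation scores above 10%, or exactly half above 10 with the replicate mean above 10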
Efflux pump mplx: antifungal efflux pump inhibition, Nile Red retention. S. cerevisiae Candida pump triplex. inhibition, % at 10 µM. 330,000 tested, 0.44% active;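 active = plate passing quality check with inhibition over a set limit, or well fluorescence over plate mean plus 4 SD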;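 note: Nile Red retained in pooled yeast measured as flow cytometry median fluorescence; higher means more Nile Red kept so more efflux inhibition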
Yeast Mot1 SUMO: yeast SUMO pathway inhibition in dose response. shares compounds with SUMO Mot1 rescue. S. cerevisiae Mot1-301 galactose growth, ATP luminescence, 24 h; -100 = growth of slx-deleted rescue strain. growth activity, percent, % at 42 µM. 2,300 tested, under 10 active. AID 493004;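 active = Signal drops as the depositor expects, and the fitted half-maximal dose is no more than ten times the top valid tested dose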;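 note: more negative values mean stronger growth rescue toward the control strain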
Hits are given with their value.

Screening O=S(=O)(c1ccc(S(=O)(=O)N2CCCC2)cc1)N1CCCCC1 returned VLA-4 inh inactive, SUMO Mot1 rescue 682.6, ALR inh inactive, AHR act inactive, A1 inh inactive, Efflux pump mplx inactive and Yeast Mot1 SUMO inactive.
Screening Cc1c(NC(C)c2cc(Cl)ccc2O)c(=O)n(-c2ccccc2)n1C (centres undefined) returned VLA-4 inh inactive, SUMO Mot1 rescue 455, ALR inh 91, AHR act inactive, A1 inh inactive, Efflux pump mplx inactive and Yeast Mot1 SUMO inactive.
For C#CCOCCOCCOCCNc1nc(N2CCOCC2)nc(N2CCN(C(=O)CCCCCCCCCCNC(=O)[C@@H]([C@H](C)CC)n3cc(CCCCCN)nn3)CC2)n1 the results were VLA-4 inh inactive, SUMO Mot1 rescue inactive, AHR act inactive, A1 inh inactive and Efflux pump mplx inactive.
`Cc1ccc(NC(=O)CN(C)C(=O)CCC(=O)c2cccs2)cc1` gave VLA-4 inh inactive, SUMO Mot1 rescue inactive, AHR act inactive, A1 inh inactive and Efflux pump mplx inactive.
Screening Cc1ccccc1CSc1n[nH]c(NS(=O)(=O)c2ccccc2)n1 returned VLA-4 inh inactive, SUMO Mot1 rescue active, ALR inh inactive, AHR act inactive, A1 inh inactive, Efflux pump mplx inactive and Yeast Mot1 SUMO inactive.
Screening Cn1c(C(O)c2ccccc2F)nc(Cl)c1Cl (centres undefined) returned VLA-4 inh inactive, SUMO Mot1 rescue inactive, ALR inh inactive, AHR act inactive, A1 inh inactive and Efflux pump mplx inactive.
`CN(C)C(=O)c1cc(C(=O)c2ccc(C(F)(F)F)cc2F)c[nH]1` gave VLA-4 inh inactive, SUMO Mot1 rescue 500, ALR inh inactive, AHR act inactive, A1 inh inactive, Efflux pump mplx inactive and Yeast Mot1 SUMO inactive.
For COc1cc(/C=N/NC(=O)c2cccnc2)ccc1OCC(=O)N1CCOCC1 the results were VLA-4 inh inactive, SUMO Mot1 rescue 768.4, ALR inh inactive, AHR act inactive, A1 inh inactive, Efflux pump mplx inactive and Yeast Mot1 SUMO inactive.
`CC(C)(C)n1nnnc1C(c1ccc(F)cc1)N(Cc1ccc(F)cc1)Cc1ccco1` (centres undefined) gave VLA-4 inh inactive, SUMO Mot1 rescue inactive, AHR act inactive, A1 inh inactive and Efflux pump mplx inactive.
For CC1CN(Cc2ccccc2)c2nc3c(c(=O)[nH]c(=O)n3C)n2C1 (centres undefined) the results were VLA-4 inh inactive, SUMO Mot1 rescue 475, ALR inh inactive, AHR act inactive, A1 inh inactive, Efflux pump mplx inactive and Yeast Mot1 SUMO inactive.
`O=C(NCCCCNC(=O)C(F)(F)F)C(F)(F)F` gave VLA-4 inh inactive, SUMO Mot1 rescue inactive, ALR inh inactive, AHR act inactive, A1 inh inactive and Efflux pump mplx inactive.
CCCSc1nnc(NC(=O)Nc2ccc(C)cc2)s1 was read as VLA-4 inh inactive, SUMO Mot1 rescue inactive, ALR inh inactive, AHR act inactive, A1 inh inactive and Efflux pump mplx inactive.
Screening CCN1CCN(c2cc(N3CCN(C(=O)c4ccco4)CC3)c3c4c(onc24)-c2ccccc2C3=O)CC1 returned VLA-4 inh inactive, SUMO Mot1 rescue inactive, ALR inh inactive, AHR act inactive, A1 inh inactive and Efflux pump mplx inactive.
COc1ccc(-c2nc(C)c(C(C)=O)n2O)cc1 was read as VLA-4 inh inactive, SUMO Mot1 rescue inactive, ALR inh inactive, AHR act inactive, A1 inh inactive and Efflux pump mplx inactive.
Screening COc1ccc(S(=O)(=O)NCC(=O)N(CC(=O)NCC2CCCO2)c2ccccc2C)cc1 (centres undefined) returned VLA-4 inh inactive, SUMO Mot1 rescue 921, ALR inh inactive, AHR act inactive, A1 inh inactive, Efflux pump mplx inactive and Yeast Mot1 SUMO inactive.
C=CCc1cccc2cc(C(=O)NNC(=O)CC#N)c(=O)oc12 was read as VLA-4 inh inactive, SUMO Mot1 rescue inactive, AHR act inactive, A1 inh inactive and Efflux pump mplx inactive.
`CCOC(=O)N1CCN(Cc2nc3cc(NC(=O)CC(C)C)ccc3n2C)CC1` gave VLA-4 inh inactive, SUMO Mot1 rescue inactive, AHR act inactive, A1 inh inactive and Efflux pump mplx inactive.
Screening CC(Oc1ccc(F)cc1)C(=O)Nc1ccccc1C(=O)N1CCCCC1 (centres undefined) returned VLA-4 inh inactive, SUMO Mot1 rescue inactive, ALR inh inactive, AHR act inactive, A1 inh inactive and Efflux pump mplx inactive.
O=C1CCCN1CCC(=O)N1CCCC(Nc2ccc(F)cc2)C1 (centres undefined) was read as VLA-4 inh inactive, SUMO Mot1 rescue inactive, ALR inh inactive, AHR act inactive, A1 inh inactive and Efflux pump mplx inactive.
For CC(=O)c1ccc(Nc2cc(C)nc3nc(C)nn23)cc1 the results were VLA-4 inh inactive, SUMO Mot1 rescue inactive, ALR inh inactive, AHR act inactive, A1 inh inactive and Efflux pump mplx inactive.
O=C(CSc1ccccn1)Nc1nc2ccc(Br)cc2s1 was read as VLA-4 inh inactive, SUMO Mot1 rescue inactive, ALR inh inactive, AHR act inactive, A1 inh inactive and Efflux pump mplx inactive.
Screening Clc1ccc(CN(Cc2ccccc2)C(c2cccs2)c2nnnn2C2CCCC2)cc1 (centres undefined) returned VLA-4 inh inactive, SUMO Mot1 rescue 657, ALR inh inactive, AHR act inactive, A1 inh inactive, Efflux pump mplx inactive and Yeast Mot1 SUMO inactive.
`O=C(c1ccccc1[N+](=O)[O-])N1CCC(Cc2ccccc2)CC1` gave VLA-4 inh inactive, SUMO Mot1 rescue inactive, ALR inh inactive, AHR act inactive, A1 inh inactive and Efflux pump mplx inactive.
O=C(NCc1ccccc1)c1cccc(COc2ccc(Cl)cc2)c1 was read as VLA-4 inh inactive, SUMO Mot1 rescue active, ALR inh inactive, AHR act inactive, A1 inh inactive, Efflux pump mplx inactive and Yeast Mot1 SUMO inactive.
`COc1ccc(/C=N/N(C(C)=O)c2nc(-c3ccc(C)cc3)cs2)cc1` gave VLA-4 inh inactive, SUMO Mot1 rescue inactive, ALR inh inactive, AHR act inactive, A1 inh inactive and Efflux pump mplx inactive.
CS(=O)(=O)N(CC(=O)NCCSCc1ccccc1)c1ccc2c(c1)OCO2 was read as VLA-4 inh inactive, SUMO Mot1 rescue active, ALR inh inactive, AHR act inactive, A1 inh inactive, Efflux pump mplx inactive and Yeast Mot1 SUMO inactive.
For Clc1cccc(Nc2ncnc3ccc(Br)cc23)c1 the results were VLA-4 inh inactive, SUMO Mot1 rescue inactive, ALR inh inactive, AHR act inactive, A1 inh inactive and Efflux pump mplx inactive.
